For 10 compounds, inhibition results are on record in PubChem BioAssay AID492972 (The Scripps Research Institute Molecular Screening Center, 2010).

Hit rate of the full screen: of about 340,000 compounds, about 930 (0.27%) were called active.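 How the source made its calls: active means inhibition above the screen-wide average of all tested compounds plus 3 SD (cut at about 25% in these data); inactive means the rest.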 Many of the other results were omitted from the sample, so actives are more common in it than they were.

Sequence of Platelet-activating factor acetylhydrolase IB subunit alpha1 (Homo sapiens) (Q15102 whole entry, looked up): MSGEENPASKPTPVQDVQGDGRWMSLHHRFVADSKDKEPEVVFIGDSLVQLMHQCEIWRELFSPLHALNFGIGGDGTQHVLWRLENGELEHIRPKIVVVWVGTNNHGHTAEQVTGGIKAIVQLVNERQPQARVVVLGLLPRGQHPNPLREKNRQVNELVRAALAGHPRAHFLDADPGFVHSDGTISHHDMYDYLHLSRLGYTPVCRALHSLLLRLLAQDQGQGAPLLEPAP

The assay addresses Platelet-activating factor acetylhydrolase IB subunit alpha1 (Homo sapiens) (UniProt Q15102). Description: inhibition of PAF acetylhydrolase 1B subunit 3 – biochemical, fluorescence polarization, human, primary screen (AID 492972).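 Further: 0% = enzyme with DMSO only and 100% = wells lacking PAFAH1B3 protein.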 The note with it: recombinant PAFAH1B3, FP-rhodamine probe, at 3.39 µM, hits give high values.
For the compound `CCOC(=O)c1c(N)n(Cc2ccccc2)c2nc3ccccc3nc12`, the inhibition is 36.2% (active).
Regarding `COC(=O)C(O)(c1ccc(NC(=O)c2ccco2)c(OC)c1)C(F)(F)F` (stereo not given), the inhibition is -1.88% (inactive).
`CCCCCn1c(=O)c(C(=O)NCc2ccccn2)c(O)c2ccccc21`: the inhibition is 4.97% (inactive).
With `COc1cc(Cn2c(N)c(C(=O)NCc3ccco3)c3nc4ccccc4nc32)cc(OC)c1OC`, the inhibition was 9.25% (inactive).
As to `COC(=O)N(c1ccc(OC)cc1)P1(=S)OCCC(C)O1` (stereo not given), the inhibition was -0.56% (inactive).
As to `O=C1NC(=O)N(c2ccccc2)C(=O)/C1=C/c1ccc([N+](=O)[O-])s1`, the inhibition is 25.6% (active).
`O=C1NC(=O)N(c2ccc(F)cc2)C(=O)/C1=C/c1ccc2c(c1)CCCN2Cc1ccccc1`: the inhibition is 4.39% (inactive).
As to `COc1ccc(N2C(=O)/C(=C/c3ccco3)C(=O)NC2=S)cc1`, the inhibition was 16.7% (inactive).
Regarding `CC/C(=N\NC(=O)c1ccccc1O)c1c(O)n(Cc2ccccc2)c(=O)[nH]c1=O`, the inhibition was 13.4% (inactive).
`O=C(c1cc2nc(-c3ccccc3)cc(-c3ccccc3)n2n1)N1CCC2(CC1)OCCO2`: the inhibition is 1.81% (inactive).

As a reminder, the inhibition is the drop in the measured response relative to a control, in per cent.
